SMILES strings stand for the structures. The whole screen tested about 69,000 compounds, of which about 8,600 (12%) showed an effect of 50% or more. Only a selection was taken, and strong results are over-represented in it overall.

The test concerns Plasmodium berghei. The experiment in a line: Screen against P. berghei liver stage (PbLuc), transformed with Luciferase, at 10uM. Format: functional, HepG2. The settings on record: tested at 10 uM.
Take `Cc1nn(C)cc1CN1CCCC1c1cccc(Nc2nccs2)n1` (stereo not given): the INHIBITION stood at 23.25%.

As to `Cc1cnn(CC(C)NCc2ccc(S(C)(=O)=O)cc2)c1` (stereo not given), the INHIBITION turned out to be 56.3%. With `CS(=O)(=O)N1C[C@@H]2COC[C@H](C(=O)Nc3cnccn3)[C@@H]2C1` the figure was 45.2%. For `CCOCC1COCCC12CCN(C(=O)CCOC)CC2` (stereo not given) the value was 8.67%; for `NC(=O)c1ccc(N2CCCCC2)c(NC(=O)c2ccc(F)cc2F)c1`, 89.1%; for `c1ccc(-c2cc(CN3CCCCCC3c3ccco3)on2)nc1` (stereo not given), -15%. With `CC(=O)c1cc(C(=O)N2Cc3ccccc3OC3(CCOCC3)C2)cs1` the figure was -26.2%; with `O=c1ccc(-c2ccccc2F)nn1CN1CCCCCC1`, -22.9%; with `Cc1ccc(N(Cc2ccco2)C(=O)Cc2cc(=O)n(C)[nH]2)cc1`, 39.5%. As for `CC(NC(=O)NCCc1ccc(Cl)s1)c1ccccn1` (stereo not given), the INHIBITION is listed as -12.1%.

For the compound `O=C(CCc1cc(Cl)no1)N1CCC(c2cc3ncccc3cn2)CC1`, the INHIBITION is listed as 23.2%. With `CC(Nc1cnn(C)c(=O)c1Cl)c1ccc(F)c(F)c1` (stereo not given) the figure was 68.9%.

With `CCn1cc(CN2CCCN(C(=O)c3cc(C)no3)CC2)cn1`, the INHIBITION was 25.4%. With `O=C(CNC(=O)Nc1cccc(Cl)c1SC(F)F)NC1CC1` the figure was 29.5%; with `N#CCCN(Cc1ccco1)C(=O)C1CCCc2ccccc21` (stereo not given), 24.2%; with `CCN1CCOCC2(CCCN(C(=O)c3cnccn3)C2)C1` (stereo not given), -8.51%.

For `CN(C)C(c1ccccn1)C1CCC(CNC(=O)C2CCCC2)CC1` (stereo not given), the INHIBITION was determined as 14.6%. For `CCOc1ccc(Oc2cc(N)ccn2)cc1` the value was -55.5%; for `COc1ccc2c(c1)C(C(=O)N(C)CCc1scnc1C)CC(=O)N2` (stereo not given), 44.3%; for `CN1CCCC1c1cncc(C(=O)NCC2CC2)n1` (stereo not given), -80%. In the case of `O=C(c1ccoc1)N1CCn2cnc(COCC3CC3)c2C1`, the INHIBITION came to 56.7%. With `CCn1cc(C(=O)N2CCOC(c3nc(-c4cccs4)no3)C2)cn1` (stereo not given) the figure was 73.8%.

Consider `c1cncc(CN2CCC(c3ccc4c(c3)OCO4)CC2)c1`, for which the INHIBITION was 6.4%. With `CN(C)Cc1nnc2n1CCN(c1cnccn1)CC2` the figure was -4.02%; with `Cc1cc(C)n(CCCN(CCN2CCOCC2)Cc2ccco2)n1`, 7.6%; with `Nc1cc2c(nn1)CCN(C(=O)C1CCc3ccccc31)C2` (stereo not given), 17.4%. For `CN1CCN(CCOc2ccc(NC(=O)c3cnc[nH]3)cc2)CC1` the value was 1.04%. With `Cn1c(N2CCOCC2)nc2cc(C(=O)N3CCC(O)(CO)C3)ccc21` (stereo not given) the figure was 44.7%; with `COc1ccc(/C=C/CN2C[C@@H]3CC[C@H]2CN(S(=O)(=O)N(C)C)C3)cc1`, 38.6%; with `O=C(NCCN1CCOCC1)c1ccc(-c2ccccc2)[nH]c1=O`, -14.1%.

With `COC(=O)c1ccc(CN(C)C(=O)c2cnsn2)cc1`, the INHIBITION worked out at 64.1%. For `Cc1cnn(CCNCc2csc(-c3ncccn3)n2)c1`, the INHIBITION was 27.95%. Consider `CCS(=O)(=O)Cc1nnnn1-c1ccccc1`, for which the INHIBITION is recorded as 61.1%. With `O=C(CN1CCCS1(=O)=O)Nc1ccc(OC2CCCC2)c(Cl)c1` the figure was -6.94%. As for `Cc1cc(NC(C)c2csc(C)n2)n2nc(C)c(C)c2n1` (stereo not given), the INHIBITION was 25.4%.

With `CN1CCN(C(=O)c2n[nH]c3c2CN(Cc2nccs2)CC3)CC1`, the INHIBITION is reported as -105%. On to `Cc1cccc(-c2noc([C@@H]3C[C@@H](O)CN3CC3CCCCC3)n2)c1`, for which the INHIBITION is -27.5%. With `CNC(=O)[C@@H]1CN(C(=O)COC)C[C@H]1c1ccnc(N2CCCC2)n1` the figure was 21.7%. With `Cc1nnc(NCc2cccnc2OCC(F)(F)F)c(C#N)c1C` the figure was -0.18%; with `Cc1sc2c(C3CCCN(S(C)(=O)=O)C3)nc(C)n2c1C` (stereo not given), -22.6%. With `Cn1cc(N2CC[C@@H]3CN(Cc4ccncc4)C[C@H]3C2=O)cn1` the figure was 58.4%. In the case of `CNC(=O)C1(c2cnccn2)CCCN1C(=O)c1ccccc1C` (stereo not given), the INHIBITION came out at 30.4%. With `CCn1cncc1CN1CCN(CC2(c3ccc(C)cc3)CC2)CC1`, the INHIBITION is recorded as -29.9%.

As to `CCCc1cc(=O)[nH]c(-n2nc(C3CC3)cc2N)n1`, the INHIBITION was 94%.

Regarding `COc1ccc(CN(C)C(=O)CCC(=O)c2cccs2)c(OC)c1OC`, the INHIBITION stood at 50.1%. For the compound `COCCCSc1ccc(NCc2cscn2)cc1`, the INHIBITION is given as 26.9%.

For `O=C(CC1CC1)N1CC[C@H]2OCC[C@@]2(COc2ncccc2F)C1`, the INHIBITION came out at -31.3%. For `OCCOc1ccccc1CN1CCCC(O)(CO)C1` (stereo not given) the value was 66.5%; for `CC1CN(C)CCN1C(=O)c1cnn(-c2ccc(Cl)cc2)c1` (stereo not given), 66.1%. Regarding `O=C(CSc1nnc[nH]1)NCc1cccs1`, the INHIBITION is -95.7%. With `O=C(c1ccccn1)N1CCc2ncc(Cn3cccn3)n2CC1` the figure was -14.2%.

Consider `O=C(COCC1CC1)N1CCCC1c1nc(-c2ccccc2F)c[nH]1` (stereo not given), for which the INHIBITION is on record as 46.4%. As for `CN1CCn2c(-c3ccccc3)cnc2C12CCN(CC1CC1)CC2`, the INHIBITION is listed as 29.8%. With `COC1CCCN(C(=O)NCCCF)C1` (stereo not given) the figure was 55.5%; with `CCN1CCN(Cc2nc(CC(C)C)no2)CC1`, 16.45%; with `c1c[nH]c2nc(C3CCNC3)nc-2c1` (stereo not given), 19.3%. For `Cc1noc(CN2CCC(c3ccnn3CCO)CC2)n1` the value was 49.6%; for `CC(C)CN1CCN(S(=O)(=O)c2cn(C)cn2)Cc2cccnc21`, 48.7%; for `CC(=O)NC1CCN(c2cc(-c3ccccc3)nc3c(C)c(C)nn23)C1` (stereo not given), -3.58%. With `CCc1nc(C(=O)N2CCCCC2)nn1-c1ccccc1Cl` the figure was 12.7%; with `CCOc1ccc(-n2nnc(C(=O)O)c2-c2ccncc2)cc1`, 15%.

`O=C1NC(c2ccccc2)=N[C@@]12CC[C@@H]1CN(Cc3cccnc3)C[C@@H]12`: the INHIBITION was found to be 33%. With `Cc1ccc(CN2CCc3onc(C(=O)N4CCCC4)c3C2)o1` the figure was 23.6%; with `c1cnn(CC2CN(c3ncnc4ccsc34)CCO2)c1` (stereo not given), 62.4%; with `OCCOc1ccc(NCc2cccc3cccnc23)cn1`, -37.7%. Regarding `CN(C)Cc1ccnc(C2CCCN2Cc2ccncc2)n1` (stereo not given), the INHIBITION is on record as 40.4%. In the case of `Cn1ccnc1-c1cn(CCCc2csc(N)n2)nn1`, the INHIBITION was 17.5%. For the compound `Cc1nnsc1C(=O)N1CC(c2nc3ccccc3[nH]2)C1`, the INHIBITION is 49.4%. For the compound `CN1CCC2(COCCN(Cc3ccc4c(c3)OCO4)C2)C1` (stereo not given), the INHIBITION was found to be 61.5%. With `CC(C)NC(=O)CC(C)NCc1cc(Cl)ccc1F` (stereo not given) the figure was 27.6%; with `CN(C)c1ccc(CN2CCN(c3ccc(C#N)cc3)C(=O)C2)cn1`, 18.9%; with `Fc1ccccc1CC1CCN(Cc2cscn2)CC1`, 82.4%. As to `Cn1nnc2c1C(COCc1ccccn1)CN(C(=O)c1cccs1)C2` (stereo not given), the INHIBITION is given as 31.8%.

As for `COc1ccc(CN2CCCCC2Cn2nc(C)nc2C)cc1F` (stereo not given), the INHIBITION was -37.7%. For `CCC(CC)c1cc(CNC(=O)N2CCCC(C(=O)NC)C2)on1` (stereo not given) the value was 64.6%; for `CN(Cc1ccccc1-n1cccn1)C[C@@H]1CCCN2CCCC[C@H]12`, 40.7%; for `NC(=O)C1CCCN1Cc1cccc(NC(=O)c2cccs2)c1` (stereo not given), -8.22%.

Turning to `Cc1cccc(CC(=O)N2CCCC(c3n[nH]c4nccnc34)C2)c1` (stereo not given), the INHIBITION is 50.8%.

In the case of `c1cnn(CC2CCCN2Cc2ccc(-n3cccn3)cc2)c1` (stereo not given), the INHIBITION is 41.2%. As for `c1cncc(CN(CCCn2ccnc2)CC2CCOC2)c1` (stereo not given), the INHIBITION is 44.8%. Take `CN1[C@H](Cn2cncn2)C[C@@H]2CN(Cc3ccsc3)CC[C@@H]21`: the INHIBITION was found to be 54.8%. For `COCCN1C[C@@H]2CC[C@H]1CN(C(=O)CCc1c(C)nn(C)c1C)C2` the value was 27.5%; for `Cc1n[nH]cc1CNC(=O)Nc1cccc(OCC(F)(F)F)c1`, 60.3%.

In the case of `OCC1CCCN1c1cc(NCCNc2ccccn2)ncn1` (stereo not given), the INHIBITION is listed as 7.12%. As to `Cn1ccnc1CN1CCC2(CC1)COCCN(c1ncccn1)C2`, the INHIBITION stood at 62.3%.

Take `CN1CCCCC1(C)C(=O)N1CCC(c2ccccn2)CC1` (stereo not given): the INHIBITION is on record as 19.825%.

Take `CCN(Cc1cccc(C)c1)Cc1nc2c(cnn2C)c(=O)[nH]1`: the INHIBITION is given as 49.1%. For `CC[C@@H]1N(Cc2ccc(F)cc2)CCC[C@]12CCC(=O)N2C` the value was 21.1%. For `CC1CN(C)CCN1C(=O)c1ccn(-c2cccc(F)c2)n1` (stereo not given) the value was 51.1%; for `CCc1cc(C(=O)N2CCC(O)(Cn3ccc4ccncc43)CC2)no1`, -0.902%; for `Cc1nn(C)c2ncc(CN3CCN(Cc4ccco4)CC3)cc12`, 21.2%.

For `Cc1cccc2[nH]c(C3CCCN(Cc4ccccc4C(=O)O)C3)nc12` (stereo not given), the INHIBITION was 37.6%. Take `COCCN1C(=O)CCC12CCN(C(=O)CNC(C)=O)CC2`: the INHIBITION was -49.2%.

As for `O=C(Nc1nccs1)C1CCN(Cc2cccc3c2OCCO3)CC1`, the INHIBITION was 37.6%. With `CC(=O)Nc1ccc(Oc2cccc(CN3CCCC3)c2)cc1` the figure was 27.9%; with `O=C(NCCO)Nc1cccc(Cl)c1SC(F)F`, 13%; with `CN(C)C1(CNc2ncc(Br)cn2)CCOCC1`, 27.8%. With `CS(=O)(=O)N1CCC(NC(=O)COc2ccccc2Cl)CC1` the figure was -19.9%. With `O=C(Cc1ccccn1)N1CCC2(CC1)CN(c1ccccn1)CCO2` the figure was 21.7%.

As to `CN(CC(F)(F)F)C(=O)c1ccc(F)c(NS(C)(=O)=O)c1`, the INHIBITION was -43.5%. With `C/C=C(\C)CN1C[C@H](NC(=O)CCOC)[C@@H](c2ccc(C)o2)C1` the figure was 63.5%; with `COc1cccc(CNC(=O)N2CCN3CCNC(=O)C3C2)c1` (stereo not given), 15.2%. With `COCCOCC(=O)N1C[C@@H]2CC[C@H](Oc3ccccc3Cl)[C@@H]2C1` the figure was 40%; with `O=C(NCCCSc1ccc(F)cc1)C1CCc2cn[nH]c2C1` (stereo not given), 50.8%; with `COCCN(C)C[C@@H]1CN(C(=O)c2ccc(C)cc2)C[C@@H]1CO`, -18.9%. With `CC(C)c1nn(C)c(N(C)C)c1CNC1CCCOc2ccccc21` (stereo not given) the figure was 35.4%; with `Cn1cnnc1C1CCCN(Cc2nc(Cc3ccccc3)no2)C1` (stereo not given), 3.13%. Turning to `COC(=O)[C@@H](NC(=O)c1snnc1-c1ccc(OC)cc1)C(C)C`, the INHIBITION came out at 24.7%. Turning to `CNc1nc(C2CCCN2)nc2c1CCN(S(=O)(=O)C1CCCCC1)C2` (stereo not given), the INHIBITION was determined as -44.8%. For the compound `CC(C)OCCN1CCC(Nc2ncc(Br)cn2)CC1`, the INHIBITION came out at 28.7%.

Source of the values: ChEMBL document CHEMBL4513216, “Probing the Open Global Health Chemical Diversity Library for Multistage-Active Starting Points for Next-Generation Antimalarials” (ACS Infect Dis, 2020).
